The entries come from a sample that favours hits as a whole.
EphB4 antag: antagonists of human EphB4-ephrin-B2 interaction. P54760. EphB4 LBD / TNYL-RAW-Alexa532 peptide, fluorescence polarization. inhibition, % at 7 µM. hit rate 0.15% among 97,000. AID 720;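 active = inhibition above the screen-wide mean inhibition plus 3 SD, cut at about 15% in these data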
D1 allo mod: D1 dopamine receptor (human) allosteric modulation; P21728; HEK293 D1, CRE-luciferase, dopamine EC30 potentiation; actives deviate in either direction; B-score at 10 µM; hit rate 5.9% among 58,000; AID 641;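 active = luminescence count or its row- and column-corrected plate score outside the 99.7% band of the plate's sample wells, on either side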
DAT uptake mod: modulates human dopamine transporter uptake under cocaine; Q01959; LLC-PK1 hDAT cells, [14C]-dopamine uptake with cocaine IC80; actives deviate in either direction; B-score at 10 µM; hit rate 1.3% among 110,000;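 active = Z score or B-score, a plate-position-corrected score, falls beyond the plate's 99.7% confidence bounds, in either direction; inactive = both scores lie inside the 99.7% bounds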
Target sequence (Q01959 whole entry, looked up): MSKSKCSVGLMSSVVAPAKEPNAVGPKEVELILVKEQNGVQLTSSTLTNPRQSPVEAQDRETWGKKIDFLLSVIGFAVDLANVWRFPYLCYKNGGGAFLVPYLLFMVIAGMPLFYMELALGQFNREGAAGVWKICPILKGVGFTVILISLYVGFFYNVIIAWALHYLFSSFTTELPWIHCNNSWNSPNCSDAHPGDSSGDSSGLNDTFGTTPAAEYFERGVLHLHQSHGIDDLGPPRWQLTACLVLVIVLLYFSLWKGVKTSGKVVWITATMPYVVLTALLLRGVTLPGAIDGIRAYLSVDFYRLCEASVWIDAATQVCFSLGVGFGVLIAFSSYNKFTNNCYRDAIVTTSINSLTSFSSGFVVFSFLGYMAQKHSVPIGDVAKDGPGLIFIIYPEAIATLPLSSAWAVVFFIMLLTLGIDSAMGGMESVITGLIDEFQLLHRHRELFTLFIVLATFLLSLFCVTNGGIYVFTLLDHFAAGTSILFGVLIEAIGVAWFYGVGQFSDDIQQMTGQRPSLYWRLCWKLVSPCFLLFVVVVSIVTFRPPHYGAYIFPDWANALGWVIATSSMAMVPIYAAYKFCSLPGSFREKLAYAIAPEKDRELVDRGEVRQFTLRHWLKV
Numbers stand for hits; - = inactive; . = not tested or not shown; ! = not confirmed by another sample.

SMILES | EphB4 antag | D1 allo mod | DAT uptake mod
COc1ccc(CC(=O)Nc2nnc(C)s2)cc1 | - | . | -
CCC(C)NC(=O)CSc1nnc(-c2cc(-c3cccs3)nc3ccccc23)o1 (centres undefined) | - | . | -
COC(=O)C(Cc1ccc(OC(=O)c2ccc(C)cc2)cc1)N1Cc2ccccc2C1=O (centres undefined) | - | . | -
CCCC(=O)c1c[nH]c(C(=O)NCc2ccco2)c1 | - | . | -
NC(=O)NCCC1=CCCCC1 | - | . | .
CCOc1cc(CN2CCCCC2)ccc1OC | - | - | -
CCOc1ccccc1N1CCN(Cc2cccc(OC)c2O)CC1 | - | -3.7 | -
C#Cc1ccc([C@@H]2C=C(C(=O)N3CCN(Cc4ccccc4)CC3)O[C@H](OCC)[C@H]2CCCO)cc1 | . | . | -
O=C(Cn1c(=O)n(Cc2ccccc2)c(=O)c2ccccc21)NCc1ccco1 | - | . | -
CCCC(=O)C1=C(O)C(C(=O)OC)C(C)(C)CC1=Nc1cccc2ccccc12 (centres undefined) | - | . | 3
CC(C)(C)NC(=O)CSc1nncn1NCc1ccccc1 | - | - | -
CCOc1ccc(C(=O)Nc2ccc(N3CCN(C)CC3)cc2)cc1Br | - | -6.4 | .
Nc1ccc2nc(CN3CCOCC3)[nH]c2c1 | - | . | .
Cc1cc(C)c2[nH]c(=O)c(CN(CC3CCCO3)C(=O)c3cnccn3)cc2c1 (centres undefined) | - | - | 2.53
O=C(NC1CC1)C1=C[C@@H](c2c[nH]c3ccccc23)C[C@@H](OCCCCO)O1 | . | . | -
Nc1cccc2cnccc12 | - | - | -
COc1ccc(NC(=O)c2cc3ccccn3n2)cc1 | - | -4.74 | -
N#Cc1c(SCC(N)=O)nsc1SCc1ccc(Cl)cc1 | - | - | -
CCOc1ccccc1NC(=O)Cn1nnc(C(=O)Nc2ccc(C)cc2)c1N | - | -5.3 | -
O=C(c1ccccc1)c1cccc(NC(=O)c2ccc(Br)o2)c1 | - | . | -9.7
Cc1ccc(S(=O)(=O)Nc2nc3ccc(S(=O)(=O)N4CCCC4)cc3s2)cc1 | - | - | -
CCCC(=O)C1=C(O)C(C(=O)OC)C(C)(C)CC1=NC(C)(C)C (centres undefined) | - | . | -
O=c1c(-c2nnc(SCc3ccc(Cl)c(Cl)c3)o2)cccn1Cc1ccccc1 | - | . | -
CC(OC(=O)c1cccnc1SCc1cc(=O)n2ccccc2n1)c1ccccn1 (centres undefined) | - | . | -
COc1cc2c(cc1OC)C1=C(C#N)CCC(=NC(=O)c3ccc(Cl)cc3)N1CC2 | - | . | -
SMILES | EphB4 antag | D1 allo mod | DAT uptake mod
CCN(CC)S(=O)(=O)c1ccc2c(c1)nc(CCC(=O)Nc1ccccc1Cc1ccccc1)n2CC | - | . | -
CCCCCn1c(=O)[nH]c2cc(C(=O)NCCCN(CC)CC)ccc2c1=O | - | - | -3.7
Cc1cc(OC(=O)N2CCOCC2)cc(C)c1Cl | - | - | -
Cc1cc(C(=O)CSc2nnc(N)s2)c(C)n1CCc1ccc(Cl)cc1 | - | - | -
N#Cc1cccc2cnccc12 | . | - | -2.9
COc1ccccc1NC(=O)CSc1nnc(C)n1CCc1ccccc1 | - | - | -7.59
CC(C)C(=O)Nc1ccc(NC(=O)c2ccccn2)cn1 | - | -4.92 | -
CCN(CC)Cc1c(CC(C)C)oc(C)c1C(=O)O | - | . | -
CN(C)/C=C(/C#N)C(=O)c1cccc(Oc2ccc(C(C)(C)C)cc2)c1 | - | . | -
O=C(NCCCN1CCCC1=O)NC12CC3CC(CC(C3)C1)C2 | 16 | - | -
O=C1NC[C@H](Cc2ccccc2)N(CC2CCCCC2)C1=O | . | . | -
COc1cccc(C(=O)Nc2ccc(C(=O)O)cc2)c1 | - | - | -
CC1CC(NS(=O)(=O)c2cccs2)CC(C)(C)C1 (centres undefined) | - | . | -
Cc1cccc(NC(=O)CCOc2ccccc2)c1 | - | . | -1.91
COc1ccc(-n2cnc3cc(NCc4ccccn4)ccc32)cc1 | - | . | -
CCN1CCN(C(c2cccs2)C(C)NS(=O)(=O)c2ccccc2)CC1 (centres undefined) | . | . | -
CC(C)C1COC(c2cccc3ccccc23)=N1 (centres undefined) | . | . | 2.95
Cc1ccc(N(CC2=NCCN2)c2cccc(O)c2)cc1 | - | -2.29! | -
Cc1ccccc1CN1C(=O)[C@H]2Cc3c([nH]c4ccccc34)C(C)(C)N2C1=O | . | . | -
C/C(CCc1ccc2c(c1)OCO2)=N\N=C(/N)SC1CC(=O)N(c2ccccc2F)C1=O (centres undefined) | - | . | -
CCOc1cc(CN2CCN(CCOCCO)CC2)ccc1OC | - | . | -2.71
COc1ccc(N2CCN(C(=O)CCNS(=O)(=O)c3ccc4c(c3)CCC(=O)N4)CC2)cc1 | . | - | -
COc1cc2c(cc1OC)-c1cc(NC3CCCCC3)nc(=O)n1CC2 | - | . | -
O=C(NCCCn1ccnc1)c1cccc(S(=O)(=O)N2CCCCCC2)c1 | - | . | .
O=C(NCc1ccccn1)C1CCC(=O)N1C1CCCCC1 (centres undefined) | - | . | -
SMILES | EphB4 antag | D1 allo mod | DAT uptake mod
COc1cc(CNCCc2c[nH]c3ccccc23)ccc1OCc1ccc(F)cc1 | - | . | 4.4
CCc1ccc(C2CC(c3ccc(C)cc3)Nc3nc(N)nn32)cc1 (centres undefined) | . | - | -2.5
Cc1c(C(=O)OCCOc2ccccc2)[nH]c2c1C(=O)CCC2 | - | -3.78 | -
Cc1nc(N2CCCC2)c2nnn(Cc3ccccc3Cl)c2n1 | . | . | -
CCC(=O)Nc1ccc2c(c1)ncn2-c1ccc(OC)cc1 | - | . | 2.9
CC1CCCCN1CCNC(=O)c1cc2c(-c3ccccc3F)nn(C)c2s1 (centres undefined) | - | -5.7 | -
COCCNC(=O)CNC(=O)c1nn(-c2ccc(OC)c(Cl)c2)c(=O)c2ccccc12 | - | . | -6.8
CCc1nnc(NC(=O)CSc2ncnc3c2cnn3-c2ccc(OC)cc2)s1 | - | . | -
CCC(c1nnnn1Cc1ccco1)N(CCc1ccccc1)Cc1cc2cc(C)ccc2[nH]c1=O (centres undefined) | . | - | -
COc1cccc(-c2cc(C(=O)N3CCCCC3C)no2)c1 (centres undefined) | - | - | .
N#Cc1cc(-c2ccccc2)oc1NC(=O)c1ccco1 | - | - | -8.8
O=C(C1=C[C@@H](c2ccc(Br)cc2)C[C@@H](OCCCCO)O1)N1CCN(Cc2ccccc2)CC1 | . | . | -
C=CCc1cc(/C=N/NC(=O)CSc2nnc(CCCc3ccc(OC)cc3)o2)cc(OC)c1O | - | . | -
COc1ccc2[nH]c3nc(SCc4nnc(-c5ccccc5)o4)nnc3c2c1 | - | - | -
O=C(c1cc(-c2ccc(F)cc2)on1)N1CCCC1 | - | -3.6 | .
CCOC(=O)C1CCN(C(=O)c2sc3ncnc(N4CCC(C)CC4)c3c2C)CC1 | - | . | 2.5
Cc1cccc2cc(CN(CC3CCCO3)C(=O)c3cnccn3)c(=O)[nH]c12 (centres undefined) | - | - | -
